In the supplement of paper PMC12645437, “Orthogonal IMiD-Degron Pairs Induce Selective Protein Degradation in Cells” (ACS Chemical Biology, 2025):
Whole data set: some 8,300 sequences, median “log2 fold change of degron read counts, EGFP-low vs EGFP+ sorted cells (limma voom), compound-induced degradation” near -1.1, cut for the highest 2% near 3.2. For the sample, the highest values were picked, then their nearest neighbours and some sequences at random.

T1: CRBN, Q96SW2
T1 chain: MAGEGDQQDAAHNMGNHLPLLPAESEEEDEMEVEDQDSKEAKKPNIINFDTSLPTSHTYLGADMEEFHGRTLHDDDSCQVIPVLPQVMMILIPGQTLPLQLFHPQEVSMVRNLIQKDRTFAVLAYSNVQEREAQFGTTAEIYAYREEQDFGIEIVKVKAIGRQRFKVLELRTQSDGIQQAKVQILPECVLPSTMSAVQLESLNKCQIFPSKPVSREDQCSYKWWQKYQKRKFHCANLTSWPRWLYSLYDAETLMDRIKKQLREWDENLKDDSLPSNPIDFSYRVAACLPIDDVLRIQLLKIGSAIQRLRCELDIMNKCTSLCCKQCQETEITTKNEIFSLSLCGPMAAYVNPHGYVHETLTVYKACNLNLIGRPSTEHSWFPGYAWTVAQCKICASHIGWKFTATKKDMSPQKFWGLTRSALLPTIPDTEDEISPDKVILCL


Target: T1, CRBN, Q96SW2
Experiment: log2 fold change of degron read counts, EGFP-low vs EGFP+ sorted cells (limma voom), compound-induced degradation; higher = more compound-induced degradation of the degron-EGFP fusion; degrons are variants of IKZF1/3 zinc finger 2; compound dose not given here
Settings: Jurkat, 18 h
[1] = compound: compound 19 (5-tert-butyl-thalidomide)
[2] = compound: compound 22 (5-morpholino-thalidomide)
[3] = compound: compound 33 (diphenyl IMiD analogue)
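Note: pooled lentiviral library of zinc finger degron-EGFP fusions in mCherry-positive Jurkat cells, FACS-sorted after compound exposure, with degron abundance counted by next-generation sequencing.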

| Sequence | log2 fold change of degron read counts [1] | log2 fold change of degron read counts [2] | log2 fold change of degron read counts [3] | log2 fold change of degron read counts (compound: thalidomide) |
| --- | --- | --- | --- | --- |
| FGCDVCGALFTQKGNLLRHIKL [46F_47G_49D_50V_52G_53A_54L_55F_67L_, Q9UKT9] | -0.285 | -1.26 | 0.277 | -1.67 |
| FLCNQCGRHFTQKGNLLRHIKL [46F_47L_49N_50Q_52G_53R_54H_55F_67L_, Q9UKT9] | -2.4 | -2.59 | -2.64 | -2 |
| FSCNVCGAYFTQKGNLLRHIKL [46F_47S_49N_50V_52G_53A_54Y_55F_67L_, Q9UKT9] | -0.837 | -0.921 | 0.627 | -0.674 |
| FACNQCGRGFTQKGNLLRHIKL [46F_47A_49N_50Q_52G_53R_54G_55F_67L_, Q9UKT9] | -2.53 | -2.62 | -2.49 | -2.4 |
| FECNQCGATFTQKGNLLRHIKL [46F_47E_49N_50Q_52G_53A_54T_55F_67L_, Q9UKT9] | -2.51 | -3.02 | -2.92 | -1.69 |
| FICDQCGARFTQKGNLLRHIKL [46F_47I_49D_50Q_52G_53A_54R_55F_67L_, Q9UKT9] | -2.79 | -0.912 | -0.818 | -1.23 |
| FSCPICGAWFTQKGNLLRHIKL [46F_47S_49P_50I_52G_53A_54W_55F_67L_, Q9UKT9] | 0.603 | -0.272 | 0.788 | -0.152 |
| FVCNQCGADFTQKGNLLRHIKL [46F_47V_49N_50Q_52G_53A_54D_55F_67L_, Q9UKT9] | -3.46 | -3.35 | -3.82 | -2.79 |
| FRCEICGRRFTQKGNLLRHIKL [46F_47R_49E_50I_52G_53R_54R_55F_67L_, Q9UKT9] | -2.67 | -2.2 | -1.21 | -0.634 |
| FSCDQCGAEFTQKGNLLRHIKL [46F_47S_49D_50Q_52G_53A_54E_55F_67L_, Q9UKT9] | -2.57 | -3.41 | -1.87 | -2.94 |
| FCCPICGRCFTQKGNLLRHIKL [46F_47C_49P_50I_52G_53R_54C_55F_67L_, Q9UKT9] | -0.609 | -0.825 | 0.868 | 0.188 |
| FVCEICGRPFTQKGNLLRHIKL [46F_47V_49E_50I_52G_53R_54P_55F_67L_, Q9UKT9] | -1.68 | -0.932 | -1.28 | -0.0354 |
| LCCPICGFKCTQKGNLLRHIKL [46L_47C_49P_50I_52G_53F_54K_55C_67L_, Q9UKT9] | 1.84 | 1.91 | 0.929 | 2.55 |
| FNCEICGAKFTQKGNLLRHIKL [46F_47N_49E_50I_52G_53A_54K_55F_67L_, Q9UKT9] | 2.53 | 0.377 | -1.68 | 0.453 |
| FDCEICGAKFTQKGNLLRHIKL [46F_47D_49E_50I_52G_53A_54K_55F_67L_, Q9UKT9] | 2.14 | 0.278 | -2.01 | 1.01 |
| FFCEICGAKFTQKGNLLRHIKL [46F_47F_49E_50I_52G_53A_54K_55F_67L_, Q9UKT9] | 3.78 | 3.65 | 1.37 | 1.7 |
| FHCEICGAKFTQKGNLLRHIKL [46F_47H_49E_50I_52G_53A_54K_55F_67L_, Q9UKT9] | 2.99 | 2.33 | -0.357 | 0.544 |
| FQCEICGAKFTQKGNLLRHIKL [46F_47Q_49E_50I_52G_53A_54K_55F_67L_, Q9UKT9] | 0.93 | 2.95 | 0.278 | 3.46 |
| FCCEICGAKFTQKGNLLRHIKL [46F_47C_49E_50I_52G_53A_54K_55F_67L_, Q9UKT9] | 3.35 | 2.52 | 0.0496 | 2.53 |
| FLCEICGAKFTQKGNLLRHIKL [46F_47L_49E_50I_52G_53A_54K_55F_67L_, Q9UKT9] | 0.834 | -0.868 | -0.0729 | 2.07 |
| FKCEICGAKFTQKGNLLRHIKL [46F_47K_49E_50I_52G_53A_54K_55F_67L_, Q9UKT9] | -1.09 | -3.1 | -3.06 | -1.37 |
| FECEICGAKFTQKGNLLRHIKL [46F_47E_49E_50I_52G_53A_54K_55F_67L_, Q9UKT9] | 0.521 | -1.41 | -0.834 | 2.62 |
| FSCEICGAKFTQKGNLLRHIKL [46F_47S_49E_50I_52G_53A_54K_55F_67L_, Q9UKT9] | 3.23 | 1.96 | -0.76 | 1.76 |
| FYCEICGAKFTQKGNLLRHIKL [46F_47Y_49E_50I_52G_53A_54K_55F_67L_, Q9UKT9] | 3.9 | 3.84 | 1.98 | 1.59 |
